Entries with a potency or affinity are not part of this list. Calls of active or inactive are those of the source.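 Rule for the calls: active = a fitted half-maximal concentration no higher than twice the top valid tested dose, with signal falling as cells die; inconclusive = flat curve between -70% and -30%, or poor fit; inactive = the rest, including signal rising instead of falling.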

A short description of this assay: viability loss in HeLa cells – cell-based, ATP luminescence, cherry-pick samples, cytotoxicity control, dose response (AID 687004). To be noted: ATP luminescence (CellTiter-Glo), 48 h; series mostly up to 26 µM. A general note: Cellular ATP, detected with luciferase, serves as a proxy for viable cell number.
In the case of `CO[C@H]1CC[C@H]2CCOc3c(C#N)cccc3C(=O)N(C)C[C@@H](C)C(=O)N(C)C[C@H]1O2`, the outcome was inactive.

For the compound `CC(C)C#Cc1ccc2c(c1)O[C@H](CN(C)C(=O)Cc1ccccn1)[C@H](C)CN([C@H](C)CO)S2(=O)=O`, the call was inactive.

On to `CC(C)NC(=O)Nc1cccc2c1O[C@H](CN(C)C)[C@H](C)CN([C@@H](C)CO)C2=O`, for which the result was inactive.

For the compound `COc1ccc(NC(=O)Nc2ccc3c(c2)C(=O)N([C@H](C)CO)C[C@H](C)[C@H](CN(C)C(=O)Cc2ccccc2)OCCCC[C@H](C)O3)cc1`, the outcome was inactive.

For `COc1ccc(CN(C)C[C@@H]2Oc3ccc(NC(=O)Nc4ccc(F)cc4)cc3CC(=O)N([C@H](C)CO)C[C@H]2C)cc1`, the compound was called inactive.

Turning to `C[C@@H]1CN([C@@H](C)CO)S(=O)(=O)c2ccc(C#Cc3ccc(F)cc3)cc2O[C@H]1CN(C)C(=O)NC1CCCC1`, the call was inactive.

On to `C[C@H]1CN([C@@H](C)CO)C(=O)Cc2cc(NC(=O)Nc3ccccc3)ccc2O[C@H]1CN(C)C(=O)Nc1ccc2c(c1)OCO2`, for which the outcome was inactive.

For the compound `C[C@H](NC(=O)C[C@@H]1C=C[C@H](NC(=O)CN2CCOCC2)[C@@H](CO)O1)c1ccccc1`, the compound was classed as inactive.

`O=C(Nc1ccc(Cl)c([N+](=O)[O-])c1)c1ccco1`: the compound was classed as inactive.

With `CC(=O)N1[C@@H](CO)[C@H](c2ccc(-c3ccccc3)cc2)[C@@H]1CNC(=O)C1CC1`, the outcome was inactive.

Regarding `O=C(C[C@H]1CC[C@H]2[C@@H](COC[C@H](O)CN2Cc2cccc(Cl)c2)O1)Nc1nccs1`, the call was inactive.

In the case of `Cc1cc(C)c(NC(=O)C2CCCCN2C)c(C)c1` (stereo not drawn), the result was inactive.

Turning to `CCCNC(=O)N(C)C[C@@H]1Oc2ncc(C#CCc3ccccc3)cc2C(=O)N([C@@H](C)CO)C[C@@H]1C`, the compound was classed as inactive.

For `CC=Cc1ccc2n(c1=O)C[C@@H]1[C@@H](CO)[C@H](C(=O)N3CCCCC3)N(Cc3ccccc3)[C@H]21` (mixture of isomers), the compound was called inactive.

Regarding `CNC[C@H]1OCCCC[C@H](C)Oc2ccc(NC(=O)CCCN(C)C)cc2C(=O)N([C@H](C)CO)C[C@@H]1C`, the call was inactive.

With `COc1ccc(-c2cnc3c(c2)C(=O)N([C@H](C)CO)C[C@H](C)[C@H](CN(C)Cc2ccc(F)cc2)O3)cc1`, the compound was called inactive.

For `O=C(NC[C@@H]1[C@H](c2ccccc2)[C@@H](CO)N1C(=O)Cc1cccnc1)C1CCC1`, the outcome was inactive.

With `CC(C)NC(=O)N[C@H]1CC[C@@H](CCNC(=O)C2CC2)O[C@@H]1CO`, the compound was called inactive.

Take `C[C@@H]1CCCCO[C@H](CN(C)C(=O)Nc2ccc(F)cc2)[C@H](C)CN([C@@H](C)CO)C(=O)c2cc(NS(=O)(=O)c3ccc(Cl)cc3)ccc2O1`: the result was inactive.

As to `CN1CCc2c(sc(N)c2C(=O)c2ccc(Cl)cc2)C1`, the result was inactive.

As for `C[C@H]1CCCCO[C@H](CN(C)S(=O)(=O)c2ccc(Cl)cc2)[C@@H](C)CN([C@@H](C)CO)C(=O)c2cc(NS(=O)(=O)c3cccs3)ccc2O1`, the call was inactive.

On to `C[C@H](CO)N1C[C@H](C)[C@@H](CN(C)C(=O)Nc2cccc3ccccc23)Oc2c(cccc2N(C)C)C1=O`, for which the call was inactive.

Take `C[C@@H]1CCCCO[C@H](CN(C)Cc2ccncc2)[C@@H](C)CN([C@@H](C)CO)C(=O)c2cc(NC(=O)Nc3ccccc3)ccc2O1`: the call was inactive.
